# PubChem BioAssay (EPA / NIEHS)
# Results filed as inconclusive are left out. Active and inactive are the calls of the source. Rule for the calls, unless noted: active = hit-call score of the fitted dose curve at least 0.9, where 1 is the maximum; inactive = score below 0.9.
# Legend:
# TIMP1, TIMP1 (gene 7076) = assay: LTEA_HepaRG_TIMP1: Life Technologies and Expression Analysis (LTEA) Assay for TIMP1 using HepaRG (AID 2283534); conditions: mRNA level, 48 h; actives raise or lower the signal;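 for outcome: TaqMan qRT-PCR signal normalized to ACTB GAPDH and POLR2A housekeeping genes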
# How it was run: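 Differentiated human HepaRG cells in serum-free induction medium were exposed 48 h to chemicals (8 half-log concentrations, top 100 uM, 0.5% DMSO). TIMP1 mRNA was quantified by TaqMan qRT-PCR, normalized to ACTB/GAPDH/POLR2A; bidirectional fit versus DMSO.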
# [1] = read-out: Tumor necrosis factor receptor 1 (TNFRSF1A), TNFRSF1A (gene 7132); assay: LTEA_HepaRG_TNFRSF1A: Life Technologies and Expression Analysis (LTEA) Assay for Tumor necrosis factor receptor 1 (TNFRSF1A) using HepaRG (AID 2283535); conditions: mRNA level, 48 h; actives raise or lower the signal
# How it was run: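 Differentiated human HepaRG cells were exposed in duplicate for 48 h in serum-free induction medium to eight concentrations (top 100 uM, half-log steps, 0.5% DMSO). TNFRSF1A mRNA was quantified by qRT-PCR, normalized to ACTB, GAPDH and POLR2A, then fitted bidirectionally against DMSO.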
# [2] = read-out: Cellular tumor antigen p53 (Homo sapiens) (UniProt P04637); assay: LTEA_HepaRG_TP53: Life Technologies and Expression Analysis (LTEA) Assay for Tumor Protein P53 (TP53) using HepaRG (AID 2283537); conditions: mRNA level, 48 h; actives raise or lower the signal
# How it was run: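 Gain or loss of TP53 mRNA signal is scored relative to 0.5% DMSO after 48 h chemical treatment of HepaRG liver cells, tested in duplicate at eight half-log concentrations up to 100 uM.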
# [3] = read-out: UDP glucuronosyltransferase (UGT1A1), UGT1A1 (gene 54658); assay: LTEA_HepaRG_UGT1A1: Life Technologies and Expression Analysis (LTEA) Assay for UDP glucuronosyltransferase (UGT1A1) using HepaRG (AID 2283538); conditions: mRNA level, 48 h; actives raise or lower the signal
# How it was run: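 HepaRG, 48 h chemical exposure (top 100 uM, half-log 8-pt, 0.5% DMSO vehicle), duplicate wells; qRT-PCR (TaqMan, Fluidigm array) for UGT1A1 mRNA, housekeeping-normalized; bidirectional curve fit vs DMSO baseline.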
# [4] = read-out: UDP glucuronosyltransferase (UGT1A6), UGT1A6 (gene 54578); assay: LTEA_HepaRG_UGT1A6: Life Technologies and Expression Analysis (LTEA) Assay for UDP glucuronosyltransferase (UGT1A6) using HepaRG (AID 2283539); conditions: mRNA level, 48 h; actives raise or lower the signal
# How it was run: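 Human HepaRG cells were dosed for 48 h in serum-free induction medium with 0.5% DMSO vehicle, eight-point half-log series from 100 uM, in duplicate. UGT1A6 mRNA was measured by qRT-PCR, normalized to ACTB, GAPDH, POLR2A, and fitted bidirectionally against DMSO.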
# [5] = read-out: X-box binding protein 1 (XBP1), XBP1 (gene 7494); assay: LTEA_HepaRG_XBP1: Life Technologies and Expression Analysis (LTEA) Assay for X-box binding protein 1 (XBP1) using HepaRG (AID 2283540); conditions: mRNA level, 48 h; actives raise or lower the signal
# How it was run: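 Differentiated human HepaRG cells in serum-free induction medium were exposed in duplicate for 48 h to eight half-log concentrations up to 100 uM in 0.5% DMSO. XBP1 mRNA was quantified by qRT-PCR, normalised to ACTB, GAPDH and POLR2A, with bidirectional fitting against DMSO.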
# [6] = LTEA_HepaRG_LDH_cytotoxicity: Cytotoxicity Assessment in the Life Technologies and Expression Analysis (LTEA) Assay (AID 2283563; active = hit-call score of the fitted dose curve at least 0.9, where 1 is the maximum;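 for AC50: LDH activity released into spent culture medium as a marker of cell death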)
# How it was run: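 Differentiated human HepaRG cells, plated 48 h beforehand, were switched to serum-free induction medium and exposed for 48 h to eight half-log concentrations (top 100 uM) in 0.5% DMSO. LDH was measured in spent medium; activity was fitted relative to DMSO vehicle.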
# [7] = molecular target: Cellular tumor antigen p53 (Homo sapiens) (UniProt P04637); assay: TOX21_p53_BLA_p2_ratio: Tox21 HCT-116 p53 Agonism Beta-lactamase Assay, Ratio, Phase 2 (AID 2283592; active = hit-call score of the fitted dose curve at least 0.9, where 1 is the maximum)
# Chain of Cellular tumor antigen p53 (Homo sapiens) (P04637 whole entry, looked up): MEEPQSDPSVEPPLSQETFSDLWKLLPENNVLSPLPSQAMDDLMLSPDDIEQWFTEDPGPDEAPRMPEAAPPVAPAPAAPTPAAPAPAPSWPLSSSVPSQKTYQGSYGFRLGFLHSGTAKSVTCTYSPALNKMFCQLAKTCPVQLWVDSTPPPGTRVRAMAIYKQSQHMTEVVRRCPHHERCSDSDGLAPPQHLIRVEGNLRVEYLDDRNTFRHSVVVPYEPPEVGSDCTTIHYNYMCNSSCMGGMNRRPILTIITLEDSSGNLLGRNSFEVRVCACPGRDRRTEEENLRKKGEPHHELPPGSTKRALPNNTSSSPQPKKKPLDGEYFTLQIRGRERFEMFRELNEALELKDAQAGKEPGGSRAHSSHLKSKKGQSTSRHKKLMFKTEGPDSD
# How it was run: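 Ratio endpoint: beta-lactamase cleavage of CCF4-AM, blue (460 nm) over green (530 nm). HCT116 reporter line; 16 h treatment, 37C; substrate 2 h RT.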
smiles,measurement,setting,value
CCCc1ccccc1,outcome,"TIMP1, TIMP1 (gene 7076)",inactive
same,outcome,[1],inactive
same,outcome,[2],inactive
same,outcome,[3],inactive
same,outcome,[4],inactive
same,outcome,[5],inactive
same,outcome,[6],inactive
same,outcome,[7],inactive
O=S(=O)(O)c1ccc(N=Nc2c(O)ccc3cc(S(=O)(=O)O)ccc23)cc1,outcome,"TIMP1, TIMP1 (gene 7076)",inactive
same,outcome,[1],inactive
same,outcome,[3],inactive
same,outcome,[4],inactive
same,outcome,[5],inactive
same,outcome,[6],inactive
CCc1cccc(CC)c1N,outcome,"TIMP1, TIMP1 (gene 7076)",inactive
same,outcome,[1],inactive
same,outcome,[2],inactive
same,outcome,[3],inactive
same,outcome,[4],inactive
same,outcome,[5],inactive
same,outcome,[6],inactive
same,outcome,[7],inactive
O=C(O)c1cccc(C[C@@H]2COc3ccc(OCc4nc5cc(F)ccc5s4)cc3[C@@H]2O)c1,outcome,"TIMP1, TIMP1 (gene 7076)",inactive
same,outcome,[1],inactive
same,outcome,[2],inactive
same,outcome,[3],inactive
same,outcome,[4],inactive
same,outcome,[5],inactive
same,AC50,[6],75.6 µM (active)
same,outcome,[7],inactive
Nc1ccn([C@@H]2O[C@H](CO)[C@@H](O)[C@@H]2O)c(=O)n1,outcome,"TIMP1, TIMP1 (gene 7076)",inactive
same,outcome,[1],inactive
same,outcome,[3],inactive
same,outcome,[4],inactive
same,outcome,[5],inactive
same,outcome,[6],inactive
OC(Cn1cncn1)(Cn1cncn1)c1ccc(F)cc1F,outcome,"TIMP1, TIMP1 (gene 7076)",inactive
same,outcome,[1],inactive
same,outcome,[2],inactive
same,outcome,[3],inactive
same,outcome,[4],inactive
same,outcome,[5],inactive
same,outcome,[6],inactive
same,outcome,[7],inactive
CCCCCCCCCC,outcome,"TIMP1, TIMP1 (gene 7076)",inactive
same,outcome,[1],inactive
same,outcome,[2],inactive
same,outcome,[3],inactive
same,outcome,[4],inactive
same,outcome,[5],inactive
same,outcome,[6],inactive
same,outcome,[7],inactive
CC[C@H](C)C(=O)O[C@H]1C[C@H](O)C=C2C=C[C@H](C)[C@H](CC[C@@H](O)C[C@@H](O)CC(=O)O)[C@H]21,outcome,"TIMP1, TIMP1 (gene 7076)",inactive
same,outcome,[1],inactive
same,outcome,[3],inactive
same,outcome,[4],inactive
same,outcome,[5],inactive
same,outcome,[6],inactive
C=CN1CCCC1=O,outcome,"TIMP1, TIMP1 (gene 7076)",inactive
same,outcome,[1],inactive
same,outcome,[2],inactive
same,outcome,[3],inactive
same,outcome,[4],inactive
same,outcome,[5],inactive
same,outcome,[6],inactive
same,outcome,[7],inactive
CC(C)C(=O)Nc1ccc([N+](=O)[O-])c(C(F)(F)F)c1,AC50,"TIMP1, TIMP1 (gene 7076)",28.7 µM (active)
same,outcome,[1],inactive
same,AC50,[3],90.1 µM (active)
same,AC50,[4],74.7 µM (active)
same,AC50,[5],12.2 µM (active)
same,outcome,[6],inactive
O=S1(=O)CCCO1,outcome,"TIMP1, TIMP1 (gene 7076)",inactive
same,outcome,[1],inactive
same,outcome,[2],inactive
same,outcome,[3],inactive
same,outcome,[4],inactive
same,outcome,[5],inactive
same,outcome,[6],inactive
same,outcome,[7],inactive
Cc1ncc([C@@H](CCCCCCc2ccc3c(n2)NCCC3)CC(=O)O)cn1,outcome,"TIMP1, TIMP1 (gene 7076)",inactive
same,outcome,[1],inactive
same,outcome,[3],inactive
same,outcome,[4],inactive
same,outcome,[5],inactive
same,outcome,[6],inactive
S=P(N1CC1)(N1CC1)N1CC1,outcome,[7],inactive
CC(=O)c1ccccc1,outcome,"TIMP1, TIMP1 (gene 7076)",inactive
same,outcome,[1],inactive
same,outcome,[2],inactive
same,outcome,[3],inactive
same,outcome,[4],inactive
same,outcome,[5],inactive
same,outcome,[6],inactive
same,outcome,[7],inactive
CCCCOC(=O)c1ccccc1,outcome,"TIMP1, TIMP1 (gene 7076)",inactive
same,outcome,[1],inactive
same,outcome,[2],inactive
same,outcome,[3],inactive
same,outcome,[4],inactive
same,outcome,[5],inactive
same,outcome,[6],inactive
same,outcome,[7],inactive
C[C@@H](Oc1ccc(CNC(=O)c2cccnc2Oc2ccc3c(c2)OCO3)c(F)c1)C(=O)O,outcome,"TIMP1, TIMP1 (gene 7076)",inactive
same,outcome,[1],inactive
same,outcome,[3],inactive
same,outcome,[4],inactive
same,outcome,[5],inactive
same,outcome,[6],inactive
OCCNCCO,outcome,"TIMP1, TIMP1 (gene 7076)",inactive
same,outcome,[1],inactive
same,AC50,[3],9.92 µM (active)
same,outcome,[4],inactive
same,AC50,[5],50 µM (active)
same,outcome,[6],inactive
COS(C)(=O)=O,outcome,"TIMP1, TIMP1 (gene 7076)",inactive
same,outcome,[1],inactive
same,outcome,[3],inactive
same,outcome,[4],inactive
same,outcome,[5],inactive
same,outcome,[6],inactive
Cc1nccn1-c1ccc(Sc2cccc(C3(C(N)=O)CCOCC3)c2)cc1,outcome,"TIMP1, TIMP1 (gene 7076)",inactive
same,AC50,[1],7.54 µM (active)
same,AC50,[3],23 µM (active)
same,AC50,[4],19.1 µM (active)
same,AC50,[5],7.33 µM (active)
same,AC50,[6],20.3 µM (active)
CCCCCOC(C)=O,outcome,"TIMP1, TIMP1 (gene 7076)",inactive
same,outcome,[1],inactive
same,outcome,[3],inactive
same,outcome,[4],inactive
same,outcome,[5],inactive
